Test systems include T-47D breast; BT-549 breast; MDA-MB-435 melanoma; SW-620 colon; MCF7 breast; HCT-116 colon; HCC-2998 colon; KM12 colon.
Common to all, as to test: NCI-60 one-dose screen, 48 h (100 = growth as untreated, 0 = no growth, -100 = all killed)
Conditions in all cases: 10 µM unless noted

This is part of a sample that, as a whole, favours compounds with a hit. Of some 83,000 tested, about 20% had one in any assay.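 Results are percent growth after 48 hours of single-concentration exposure. 100 means growth as in untreated cells, lower positive values show inhibition; negative values down to -100 show cell death.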 Unmarked numbers belong to inactive results. The source made the active and inactive calls. Rule for the calls: active = growth percent below 10; inactive = the rest.

`COCCn1cc(-c2nc(-c3cc4cccnc4[nH]3)cs2)c2cc(OC)ccc21`: the growth in the assay with T-47D breast was -12.4% (active); with BT-549 breast it was 1.78% (active); in the assay with MDA-MB-435 melanoma, 52.4%; in the assay with SW-620 colon, 48.4%; with MCF7 breast, 0.765% (active); in the assay with HCT-116 colon, 30.3%. Further, the growth in the assay on HCC-2998 colon is 57.6%; with KM12 colon, 1.17% (active).

With `NC(N)=NCCCCCNc1noc(Cc2c[nH]c3cc(Br)ccc23)n1`, the growth was 59.2% in the assay on T-47D breast; 66.5% in the assay on BT-549 breast; 87.7% in the assay on MDA-MB-435 melanoma; 92.2% in the assay with SW-620 colon; 77.2% in the assay on MCF7 breast; 77.2% in the assay on HCT-116 colon. For the same compound, the figures for the growth with HCC-2998 colon and in the assay with KM12 colon were 76.1% and 45.1%, respectively.

For `CCSc1nc2scc(C)c2c(=O)[nH]1`, the growth was 101% in the assay with T-47D breast; 96.8% with BT-549 breast; 105% with MDA-MB-435 melanoma; 104% in the assay with SW-620 colon; 96.3% with MCF7 breast; 101% in the assay on HCT-116 colon. The values for the growth in the assay with HCC-2998 colon and in the assay with KM12 colon were 106% and 103%, respectively.

On to `S=c1sc2c(Cl)nc(-c3cccnc3)nc2n1-c1ccccc1`, for which the growth with T-47D breast was -14.5% (active); in the assay with BT-549 breast, 27.9%; in the assay on MDA-MB-435 melanoma, 41.2%; in the assay on SW-620 colon, 0.199% (active); in the assay with MCF7 breast it was 3.63% (active); with HCT-116 colon, 1.57% (active). The growth with HCC-2998 colon is 39.6%; with KM12 colon, 46.3%.

As to `Cc1ccc(-c2nc(N3CCCNCC3)c3oc(-c4ccccc4)nc3n2)cc1`, the growth was -67.5% (active) in the assay on T-47D breast; 81.2% with BT-549 breast; -87.9% (active) in the assay with MDA-MB-435 melanoma; -73.3% (active) in the assay with SW-620 colon; -74.7% (active) in the assay with MCF7 breast; -79.2% (active) with HCT-116 colon. For the same compound, the growth is -92.1% (active) in the assay with HCC-2998 colon and -81.5% (active) in the assay with KM12 colon.

Take `COc1cc(-c2csc(NC(=O)c3ccc(N4CCOCC4)c(C(F)(F)F)c3)n2)cc(OC)c1OC`: the growth with T-47D breast is -5.81% (active); with BT-549 breast, -7.47% (active); with MDA-MB-435 melanoma, 35.1%; in the assay on SW-620 colon, 48.9%; with MCF7 breast it was 19.2%; in the assay on HCT-116 colon it was 16%. The growth with HCC-2998 colon was 60.2%; in the assay on KM12 colon it was 16.9%.

For `[O-]/[N+](=C\c1ccc(-n2cc(Cc3ccccc3Cc3cn(-c4ccc(/C=[N+](/[O-])c5ccccc5)cc4)nn3)nn2)cc1)c1ccccc1`, the growth in the assay with T-47D breast is 93.8%; in the assay on BT-549 breast, 83.3%; in the assay on MDA-MB-435 melanoma it was 109%; in the assay on SW-620 colon it was 102%; in the assay on MCF7 breast, 90.6%; in the assay with HCT-116 colon, 91.2%. Further, the growth in the assay on HCC-2998 colon was 104%; in the assay with KM12 colon it was 98.8%.

For the compound `CC(=O)N1N=C(c2ccc(C(F)(F)F)c(F)c2)CC1c1[nH]c(C)c(C(=O)NCC(F)(F)F)c1C` (stereo not drawn), the growth with T-47D breast is 43.5%; in the assay on BT-549 breast, 89.9%; in the assay on MDA-MB-435 melanoma, 76.7%; in the assay with SW-620 colon, 94.3%; in the assay on MCF7 breast it was 73.6%; in the assay on HCT-116 colon, 34%. The growth was 72.1% in the assay with HCC-2998 colon and 60.2% with KM12 colon.

For `CC(=O)N1N=C(c2ccc(Nc3nc(Nc4ccccc4)nc(Nc4ccccc4)n3)cc2)CC1c1cccc([N+](=O)[O-])c1` (stereo not drawn), the growth in the assay with T-47D breast was 66.4%; with BT-549 breast, 111%; with MDA-MB-435 melanoma it was 96.1%; in the assay with SW-620 colon it was 94.9%; in the assay with MCF7 breast, 91.4%; in the assay on HCT-116 colon it was 95.5%. The values for the growth with HCC-2998 colon and in the assay with KM12 colon were 103% and 129%, respectively.

Regarding `Nc1nc(N)c(-c2ccc(Cl)c(Cl)c2)c(CBr)n1`, the growth was 91.6% with T-47D breast; 59.7% in the assay with BT-549 breast; 49.8% with MDA-MB-435 melanoma; 42% with SW-620 colon; 76.7% in the assay on MCF7 breast; 42% in the assay with HCT-116 colon. The growth is 71.7% with HCC-2998 colon and 88.7% in the assay with KM12 colon.

With `O=C(C[C@]1(O)C(=O)Nc2ccccc21)c1cccc(C(F)(F)F)c1`, the growth was 87.9% in the assay with T-47D breast; 97.6% in the assay on BT-549 breast; 103% in the assay with MDA-MB-435 melanoma; 91.9% in the assay with SW-620 colon; 81.2% with MCF7 breast; 95.5% in the assay with HCT-116 colon. Besides, the results for the growth in the assay with HCC-2998 colon and in the assay on KM12 colon were 107% and 87.6%, respectively.

With `COc1ccc2c(c1)CC[C@H](O)/C2=C/c1cc(OC)c(OC)c(OC)c1`, the growth was 51.9% in the assay on T-47D breast; 4.02% (active) in the assay with BT-549 breast; -54.4% (active) in the assay with MDA-MB-435 melanoma; 21.1% in the assay on SW-620 colon; 16% in the assay on MCF7 breast; 2.27% (active) with HCT-116 colon. Further, the growth in the assay with HCC-2998 colon is 22.1%; with KM12 colon, 10.8%.

With `CCSC(SCC)c1ccc(Cl)cc1`, the growth was 101% in the assay on T-47D breast; 112% in the assay with BT-549 breast; 97.4% in the assay on MDA-MB-435 melanoma; 99.3% with SW-620 colon; 104% in the assay on MCF7 breast; 108% in the assay with HCT-116 colon. Moreover, the growth is 92.3% in the assay on HCC-2998 colon and 114% in the assay with KM12 colon.

With `NS(=O)(=O)c1ccc(N=Nc2c(O)n(Cc3ccccc3)c3ccc(Cl)cc23)cc1`, the growth in the assay with T-47D breast is 79.4%; in the assay with BT-549 breast, 81.2%; with MDA-MB-435 melanoma, 79.4%; in the assay on SW-620 colon it was 79.9%; in the assay with MCF7 breast it was 75.3%; with HCT-116 colon it was 69.3%. For the same compound, the growth was 101% with HCC-2998 colon and 88.5% in the assay on KM12 colon.

For the compound `CN1C(=O)/C(=C\c2nc([P+](c3ccccc3)(c3ccccc3)c3ccccc3)c(N3CCOCC3)o2)SC1=S`, the growth in the assay with T-47D breast was 79.4%; with BT-549 breast it was 26.5%; with MDA-MB-435 melanoma it was 60%; with SW-620 colon it was 96.2%; in the assay on MCF7 breast, 85.8%; with HCT-116 colon it was 65.4%. Besides, the growth was 78% in the assay on HCC-2998 colon and 43.2% in the assay on KM12 colon.

For `CN(C)CCNC(=O)c1cc2c3cc(Cl)ccc3[nH]c2c2ncccc12`, the growth with T-47D breast is 24%; in the assay on BT-549 breast, 29.5%; in the assay with MDA-MB-435 melanoma it was -41.3% (active); in the assay with SW-620 colon, -2.12% (active); in the assay with MCF7 breast, -16.1% (active); in the assay with HCT-116 colon, -56.6% (active). Besides, the growth in the assay with HCC-2998 colon is -45.1% (active); with KM12 colon it was 25.2%.

(Values after PubChem BioAssay (NCI).)
